Consider ten compounds from PubChem BioAssay (NCI).

Among the test systems are HCT-15 colon; HT29 colon; SNB-75 CNS; PC-3 prostate; SK-MEL-5 melanoma; UACC-62 melanoma; LOX IMVI melanoma; SK-MEL-28 melanoma; SK-MEL-2 melanoma; EKVX NSCLC; SN12C renal; UO-31 renal; ACHN renal; CAKI-1 renal; A498 renal; MOLT-4 leukemia; U251 CNS; CCRF-CEM leukemia; TK-10 renal.
Test in all cases: NCI-60 one-dose screen, 48 h (100 = growth as untreated, 0 = no growth, -100 = all killed)
Details in all cases: 10 µM unless noted

About 83,000 compounds went through this panel and 20% of them were active in at least one assay; those are over-represented in the sample as a whole.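 Cells were grown in 96-well plates and exposed to the test compound at a single concentration for 48 hours; results are reported as percent growth, with values below 10 considered active.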 A number with no mark means an inactive call. Active and inactive are the calls of the source.

Take `Fc1c[c-]c(-c2ccccn2)c(F)c1.Fc1c[c-]c(-c2ccccn2)c(F)c1.[Cl][Pt+].[Cl][Pt+].c1ccc([PH+](C[PH+](c2ccccc2)c2ccccc2)c2ccccc2)cc1`: the growth in the assay with HCT-15 colon is 90.8%; in the assay with HT29 colon, 7.78% (active); with SNB-75 CNS it was 20.1%; in the assay on PC-3 prostate, 14.9%; in the assay with SK-MEL-5 melanoma it was -70.8% (active); with UACC-62 melanoma, 3.59% (active). The growth with LOX IMVI melanoma is 20.5%; with SK-MEL-28 melanoma, 16.1%; in the assay on SK-MEL-2 melanoma, 8.6% (active); with EKVX NSCLC it was 12.4%; with SN12C renal, 5.5% (active); in the assay with UO-31 renal it was 75.9%. Also, the growth was 89.3% in the assay with ACHN renal, 41.4% in the assay with CAKI-1 renal, 21.6% with A498 renal and 23.4% with MOLT-4 leukemia.
As to `Cc1ccc(N=c2nc3sc4c(C)ccc(C)c4n3c(N)c2C#N)cc1`, the growth in the assay with HCT-15 colon was 104%; with HT29 colon, 104%; with SNB-75 CNS, 92.1%; in the assay with U251 CNS, 96.1%; with PC-3 prostate, 88%; in the assay on UACC-62 melanoma, 77.9%. Moreover, the growth in the assay on LOX IMVI melanoma is 99.4%; with SK-MEL-28 melanoma it was 105%; with SN12C renal, 108%; in the assay on UO-31 renal it was 89.6%; in the assay with ACHN renal, 103%; in the assay on CAKI-1 renal, 88.4%. Besides, the results for the growth in the assay with A498 renal, in the assay on CCRF-CEM leukemia and in the assay on MOLT-4 leukemia were 110%, 85% and 93.6%, respectively.
Take `COc1ccc(NC(=O)COc2ccccc2)c(C(N)=O)c1`: the growth with HCT-15 colon was 28.8%; in the assay with HT29 colon, 6.77% (active); with SNB-75 CNS, 11.5%; in the assay with PC-3 prostate it was 39.9%; in the assay on UACC-62 melanoma, 43%; in the assay on SK-MEL-28 melanoma, 62%. Besides, the growth in the assay with SK-MEL-2 melanoma was 35.9%; with SN12C renal, 44.4%; in the assay on UO-31 renal it was 57%; in the assay with ACHN renal, 55.7%; with CAKI-1 renal, 49%; with A498 renal, 9.39% (active). In addition, the growth in the assay on CCRF-CEM leukemia is 6.03% (active); with MOLT-4 leukemia, 20.1%.
Regarding `Cc1ccc2nc(NC(=O)CSC(=S)N3CCN(Cc4ccccc4)CC3)sc2c1`, the growth in the assay with HCT-15 colon was -37% (active); in the assay on HT29 colon, -62.7% (active); with SNB-75 CNS, -93.2% (active); in the assay with U251 CNS it was -46.3% (active); in the assay with SK-MEL-5 melanoma, -96.4% (active); in the assay with LOX IMVI melanoma, -41.3% (active). The growth in the assay on SK-MEL-28 melanoma is -60% (active); in the assay with EKVX NSCLC it was 72.5%; with SN12C renal it was -1% (active); with UO-31 renal, -43.4% (active); with TK-10 renal, -36.4% (active); with ACHN renal, -2.52% (active). The growth is -20.8% (active) in the assay with CAKI-1 renal, -3.21% (active) in the assay on A498 renal and 6.71% (active) in the assay with MOLT-4 leukemia.
Take `COc1ccc(-c2c3c(N)c4c(nc3nc3c2c(C)nn3-c2ccccc2)CCCCC4)cc1`: the growth was 73.9% in the assay on HCT-15 colon; 41.4% in the assay on HT29 colon; 79.8% in the assay with SNB-75 CNS; 70.4% in the assay on PC-3 prostate; 90.6% with SK-MEL-5 melanoma; 98% with UACC-62 melanoma. The growth with LOX IMVI melanoma is 90.6%; in the assay with SK-MEL-28 melanoma, 98%; in the assay with SK-MEL-2 melanoma, 83.3%; in the assay on SN12C renal it was 93%; with UO-31 renal it was 61.6%; in the assay on TK-10 renal, 74.8%. Also, the growth with ACHN renal was 77.9%; with CAKI-1 renal, 84.2%; in the assay with A498 renal it was 87.9%; in the assay with CCRF-CEM leukemia, 48%; with MOLT-4 leukemia, 49.5%.
Turning to `c1ccc(-c2nc(N3CCOCC3)c3c4c(sc3n2)CCCCCC4)nc1`, the growth in the assay on HCT-15 colon is 46.9%; with HT29 colon, 65.9%; with SNB-75 CNS, 29.4%; with U251 CNS it was 50.3%; with UACC-62 melanoma it was 51.7%; in the assay on LOX IMVI melanoma it was 69.6%. In addition, the growth in the assay on SK-MEL-28 melanoma is 75.5%; in the assay on SN12C renal, 65.2%; in the assay with UO-31 renal, 25.9%; in the assay on ACHN renal it was 63.4%; in the assay with CAKI-1 renal, 35.3%; in the assay on A498 renal, -6.33% (active). In addition, in the assay with MOLT-4 leukemia, the growth is 52.7%.
In the case of `O=[N+]([O-])c1cc2c(cc1Br)-c1ccccc1C2`, the growth in the assay with HCT-15 colon was 45.3%; in the assay with HT29 colon, 95.9%; in the assay on SNB-75 CNS, 86.5%; with PC-3 prostate it was 91.8%; in the assay with UACC-62 melanoma, 82%; in the assay with LOX IMVI melanoma, 88.8%. The growth in the assay with SK-MEL-28 melanoma was 98.4%; in the assay on SK-MEL-2 melanoma, 101%; with EKVX NSCLC, 77.6%; in the assay with UO-31 renal it was 70.5%; in the assay with TK-10 renal it was 126%; with ACHN renal it was 94.2%. Further, the growth is 76.4% in the assay with CAKI-1 renal, 95.1% in the assay with A498 renal, 70.9% in the assay on CCRF-CEM leukemia and 88.8% in the assay on MOLT-4 leukemia.
In the case of `O=c1[nH]c(-c2ccccn2)nc2sc3c(c12)CCCCCC3`, the growth in the assay on HCT-15 colon is 27.9%; with HT29 colon, 49%; with SNB-75 CNS it was 64.8%; in the assay with U251 CNS it was 22.5%; in the assay with UACC-62 melanoma, 45.6%; in the assay on LOX IMVI melanoma, 29.7%. Also, the growth in the assay with SK-MEL-28 melanoma is 40.1%; in the assay with SN12C renal it was 50.5%; with UO-31 renal it was 31.8%; in the assay with ACHN renal, 37.5%; in the assay on CAKI-1 renal, 28.1%; in the assay with A498 renal, 36.7%. Moreover, the growth is 32.6% with CCRF-CEM leukemia and 18.8% in the assay with MOLT-4 leukemia.
Turning to `CC(=O)Nc1ccccc1-c1n[nH]c(=O)[nH]c1=O`, the growth in the assay with HCT-15 colon is 102%; in the assay with HT29 colon it was 90.7%; with SNB-75 CNS, 90.3%; in the assay on U251 CNS, 101%; in the assay with PC-3 prostate it was 99.4%; in the assay on UACC-62 melanoma it was 103%. For the same compound, the growth with LOX IMVI melanoma is 97.8%; with SK-MEL-28 melanoma, 104%; with SN12C renal it was 104%; in the assay on UO-31 renal, 79.1%; in the assay with ACHN renal, 95.3%; with CAKI-1 renal it was 83%. Besides, the growth in the assay on A498 renal was 87.8%; in the assay with CCRF-CEM leukemia, 105%; with MOLT-4 leukemia it was 109%.
Consider `Cc1ccc(-c2c3c(N)c4c(nc3nc3c2c(C)nn3-c2ccccc2)CCCC4)cc1`, for which the growth was 99.3% with HCT-15 colon; 95.4% in the assay on HT29 colon; 97.2% with SNB-75 CNS; 90.9% in the assay on PC-3 prostate; 104% in the assay on SK-MEL-5 melanoma; 106% with UACC-62 melanoma. For the same compound, the growth in the assay on LOX IMVI melanoma is 93.9%; in the assay with SK-MEL-28 melanoma, 99.8%; in the assay on SK-MEL-2 melanoma it was 96%; in the assay with SN12C renal, 99.8%; with UO-31 renal it was 88%; with TK-10 renal it was 102%. Further, the growth with ACHN renal is 97.7%; in the assay with CAKI-1 renal, 93.2%; with A498 renal it was 92.2%; in the assay with CCRF-CEM leukemia, 82.7%; in the assay on MOLT-4 leukemia, 92.6%.
